This is a sample that favours compounds with a hit; in the whole collection about 19% have one here.
TDP1 cell noCPT – qHTS for Inhibitors of human tyrosyl-DNA phosphodiesterase 1 (TDP1): qHTS in cells in absence of CPT | 420,000 compounds, 15% hits | AID 686978, 2013 | DT40 Tdp1-/- hTDP1 cells, no CPT, ATP luminescence, 48 h | Potency, µM (top dose mostly 46.2 µM), without a hit: at the highest dose activity change, negative = growth inhibition, hits mostly inhibitors; further: nearly all actives have a fitted effect of over 55% in size
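Compound effects on proliferation are scored in DT40 Tdp1-/-;hTDP1 cells in the absence of CPT. ATP levels (CellTiter-Glo luminescence) are recorded after a ≥48 hr, 37 °C incubation.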
RORg inh – blocks mouse ROR gamma transcriptional activity. P51450. Drosophila S2 Gal4-RORgamma UAS-luciferase reporter, 20 h. Potency, µM (titrated, usually from 53.6 µM), without a hit: top-dose activity change, negative = inhibition, hits mostly inhibitors. 310,000 compounds, 5.4% hits; further: nearly all actives have a fitted effect of over 60% in size
Target sequence (P51450 whole entry, looked up, the tested form may be a part): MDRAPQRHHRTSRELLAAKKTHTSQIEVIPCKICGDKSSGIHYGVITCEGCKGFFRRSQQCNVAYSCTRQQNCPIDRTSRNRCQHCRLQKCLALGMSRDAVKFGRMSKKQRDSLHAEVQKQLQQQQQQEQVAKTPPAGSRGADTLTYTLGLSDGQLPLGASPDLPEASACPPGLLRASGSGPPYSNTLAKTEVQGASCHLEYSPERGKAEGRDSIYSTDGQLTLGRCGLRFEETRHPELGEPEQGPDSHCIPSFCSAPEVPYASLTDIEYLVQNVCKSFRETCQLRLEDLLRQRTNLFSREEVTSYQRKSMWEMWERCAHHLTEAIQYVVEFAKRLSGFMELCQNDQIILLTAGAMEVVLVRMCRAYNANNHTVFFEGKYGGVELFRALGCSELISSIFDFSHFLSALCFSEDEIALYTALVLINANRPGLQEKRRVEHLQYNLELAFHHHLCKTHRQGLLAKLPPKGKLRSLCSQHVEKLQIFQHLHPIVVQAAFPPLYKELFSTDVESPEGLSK
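In this cell-based reporter format, copper sulfate (700 uM final) drives Gal4–ROR gamma fusion expression from a metallothionein promoter in Drosophila Schneider cells; compounds preincubated 1 hr, reporter read after 20 hr at ambient temperature.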
TDP1 inh – TDP1 (human) enzyme inhibition | 350,000 compounds, 0.28% hits | recombinant TDP1, AlphaScreen DNA substrate cleavage | Potency, µM (series often up to 130 µM), for inactives: at the top dose activity change, negative = inhibition, hits mostly inhibitors; further: nearly all actives have a fitted effect of over 40% in size
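Recombinant E. coli-expressed Tdp1 (1 nM) preincubated with compound 15 min at RT, then 5'-biotin/3'-phosphotyrosine-FITC DNA substrate (15 nM) added for 5 min. AlphaScreen beads (10 ug/ml) added, 10 min RT; tyrosine-FITC cleavage read as signal loss.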
VP16 counter – Gal4-VP16 reporter inhibition counter-screen | Drosophila S2 Gal4-VP16 UAS-luciferase, luminescence, 20 h | Potency, µM (highest dose often 53.6 µM), without a hit: at the highest dose activity, negative = inhibition, actives largely listed as inhibitors | 310,000 compounds, 3.5% hits;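 further: Gal4-VP16 expression switched on by copper sulfate through the metallothionein promoter; nearly all actives have a fitted effect of over 50% in size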
TDP1 cell CPT – growth inhibition of DT40 Tdp1-/-;hTDP1 cells with camptothecin (screen for TDP1 inhibitors); chicken DT40 Tdp1-/-;hTDP1 cells + 20 nM CPT, ATP luminescence, 48 h; Potency, µM (doses to about 46.2 µM), inactives show top-dose activity change, negative = growth inhibition, most hits filed as inhibitors; 420,000 compounds, 12% hits; further: nearly all actives have a fitted effect of over 55% in size
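Chicken DT40 Tdp1-/- cells stably complemented with human TDP1 were seeded at 400 cells/well in medium containing 20 nM camptothecin, exposed to pin-transferred compounds, and grown at 37 °C for at least 48 hr. Viability was read as ATP luminescence.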
* marks the source's active call; other numbers are inactive results; ? = inconclusive; nt = no result shown; ! = a repeat was not active; [ ] = dose if it differs, or a comment. The call rests on the fitted dose curve; in most records, active means well fitted curve in the direction sought with a large enough effect; inconclusive means small, poorly fitted or top-dose-only effect, or another doubt; inactive means no such curve, though single readings can be large; an effect the other way counts as inactive or inconclusive. On the % scale 0 is the no-effect control and ±100 the full control effect; potency means the concentration at half of the fitted maximal effect.

SMILES | TDP1 cell noCPT | RORg inh | TDP1 inh | VP16 counter | TDP1 cell CPT
CCOC(=O)c1c(S(=O)(=O)N2CCCC(C(=O)N3CCN(c4ccccc4)CC3)C2)c(C)n(C)c1C (configuration not stated) | ? | nt | 6% | nt | 15µM*
C[C@H](CO)N1C[C@H](C)[C@@H](CN(C)S(=O)(=O)c2cccs2)Oc2ccc(NS(=O)(=O)c3cn(C)cn3)cc2C1=O | 7% | nt | 1% | nt | 7%
C=C(C)C1Cc2nc(N)nc(C)c2C1 (configuration not stated) | -14% | -4% | -2% | -1% | -14%
Cn1cccc1CN1CCC[C@]2(N[C@H](c3ccc(C(F)(F)F)cc3)[C@@H]3C(=O)N(Cc4ccccc4)C(=O)[C@@H]32)C1=O | -22% | nt | nt | nt | -15%
CCOc1ccccc1C(C(=O)NCCOC)N(CCOC)C(=O)Cn1nnc2ccccc21 (configuration not stated) | -6% | 11% | 1% | -4% | -9%
CCC(=O)N1CCc2cc(S(=O)(=O)N(CC)c3cccc(C)c3)ccc21 | ? | -24% | -1% | -1% | ?
CC1(C)C=Cc2cc3ccc(=O)oc3cc2O1 | 8.2µM*! | -9% | -10%[56.1 µM] | 2% | 15µM*!
COc1cc(C)ccc1OCc1cc(C(=O)N2C[C@H]3CC[C@H]2C3)no1 | 10% | 36% | 0% | -5% | -3%
COc1ccc2oc(-c3ccccc3)c(C(=O)N3CCOCC3)c2c1 | 13µM* | 14% | 1% | 1% | 16µM*
CC(=O)N1CCN(S(=O)(=O)c2cccc(C(=O)OCc3ccc(C(C)(C)C)cc3)c2)CC1 | 8.2µM* | nt | ? | nt | 7.3µM*
CCC(=O)N1CCc2cc(Br)cc(S(=O)(=O)NCCN3CCCC3)c21 | 0% | 1% | nt | -8% | 18%
CCOc1ccc(OCC)c(NC(=O)C2CCN(c3nnc(-n4cccc4)s3)CC2)c1 | 13% | nt | -1% | nt | -17%
C=CCNC(=S)N(C1CCCCC1)C1CCCCC1 | 23µM* | 10µM* | -1% | 2% | ?
CCCCNC(=S)NNC(=O)c1cc(-c2cccnc2)nc2ccccc12 | -16% | ? | 7% | -19% | -15%
CC(=O)c1cccc2c(O)c(C3=Nc4ccccc4C3=O)[nH]c12 | 15µM* | -30% | 10% | ? | 18µM*
COc1ccc(OC)c(CCNc2nc3ccccc3c3nc(-c4cccnc4)nn23)c1 | ? | nt | 3% | nt | 1%
Cc1c(C(=O)NCc2cccnc2)sc2nc(-c3ccc(F)cc3)cn12 | 13µM* | 5% | 1% | ? | ?
COc1ccccc1Nc1nc(NCCC(C)C)nc(N)c1[N+](=O)[O-] | 18µM* | -19% | 1% | 1% | ?
COc1ccc(C(=O)N2CCC3(CCCN(Cc4cc(C(F)(F)F)cc(C(F)(F)F)c4)C3)CC2)cc1 | ? | -24% | nt | -1% | 21µM*
Oc1ccc(/C=N/Nc2ccc(C(F)(F)F)cn2)cc1 | -22% | 4.5µM* | 2% | ? | ?
O=C(CSc1nnc(CNc2ccc(F)cc2)n1Cc1ccccc1)N1CCOCC1 | -3% | 26% | 1% | -1% | -4%
CN(C)S(=O)(=O)c1cccn1-c1ncc(C(F)(F)F)cc1Cl | ? | 36% | 0% | 24% | ?
CCC(c1nnnn1Cc1ccccc1)N(Cc1ccccc1)Cc1cc2cc(C)ccc2[nH]c1=O (configuration not stated) | ? | nt | 4% | nt | 11µM*
N#Cc1ccc(NC(=O)COC(=O)C2Cc3ccccc3CN2C(=O)c2ccccc2)cc1 (configuration not stated) | 16µM* | 32% | 3% | -5% | 9.2µM*
CCC[C@@H](CN[C@@H](CNC)[C@H](C)CC)NCC1CCC(C(C)(C)C)CC1 (some centres not stated) | 0.65µM* | 11µM* | nt | ? | 1µM*
CC(C)C[C@H]1CN([C@@H](Cc2ccc(O)cc2)CN2CCC[C@H]2CN2C(=O)C(=O)NC[C@@H]2Cc2ccc(O)cc2)C(=O)C(=O)N1CCc1ccccc1 | -6% | nt | nt | nt | -11%
Cc1ccc(CN2CCN(CC(=O)N=Nc3c(O)[nH]c4ccccc34)CC2)cc1 | 15µM* | 39% | 2% | 1% | ?
